{"source": "PubChem BioAssay AID1347075", "about": "(National Center for Advancing Translational Sciences (NCATS), 2019)", "note": "Screen size: about 400,000 compounds; about 5,500 (1.4%) were called active. About 9% were inconclusive and are not listed. This excerpt belongs to a sample that is enriched for actives. A number with no mark means an inactive call. Calls come from the whole dose curve; as a rule, active = well fitted cell-killing curve with a large enough effect; inconclusive = small, poorly fitted or top-dose-only effect, or effect the other way; inactive = flat fitted curve, though single readings scatter. % is set by controls: 0 for no effect and ±100 for the full control effect; potency is the fitted concentration of half-maximal effect.", "data": [{"test": "qHTS assay for MDR1-selective chemotherapeutics: Primary screen using the parental adenocarcinoma cell KB-3-1; note: nearly all actives have a fitted effect of over 60% in size", "conditions": "KB-3-1 viability, CellTiter-Glo ATP luminescence, 72 h; series mostly up to 46.1 µM; activity change, negative = cytotoxic: at the top concentration", "summary_of_the_method": "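KB-3-1 parental drug-naive adenocarcinoma cells in DMEM/10% FBS, incubated 72 h at 37 C with pin-transferred compounds across a concentration series. Viability by CellTiter-Glo luminescence; concentration-response curves fitted after normalization.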", "units": {"activity change, negative = cytotoxic": "%"}, "values": [{"compound": "Fc1ccc(C(Nc2ccc(Cl)c(C(F)(F)F)c2)c2nnc(-c3ccccc3)o2)cc1", "note": "(configuration not stated)", "activity change, negative = cytotoxic": -5.25}, {"compound": "COc1ccc(C(=O)c2oc3ccccc3c2NC(=O)COc2cccc(C)c2)cc1", "activity change, negative = cytotoxic": 4.39}, {"compound": "CCc1ccc(NC(=O)c2cnc3c(-c4ccccc4)c(C)nn3c2C)cc1", "activity change, negative = cytotoxic": -2.78}, {"compound": "C=C1C=C(C(F)F)n2ncc(C(=O)NCCc3ccccc3OC)c2N1", "activity change, negative = cytotoxic": 0}, {"compound": "CCCN(C(=O)Cn1ncc2c([nH]c3ccc(C)cc32)c1=O)c1ccccc1C", "activity change, negative = cytotoxic": 0.221}, {"compound": "O=C(Nc1ccc(-c2nc3ccccc3[nH]2)cc1)c1ccncc1", "activity change, negative = cytotoxic": -9.06}, {"compound": "CCN(CC)C(=O)CSc1nnc(CNc2ccc(F)cc2)n1Cc1ccco1", "activity change, negative = cytotoxic": -10.8}, {"compound": "CCOC(=O)c1nc(-c2ccc3c(c2)OCO3)[nH]c1C", "Potency": "13 µM (active)"}, {"compound": "Cc1ccc(C(=O)Cn2cccn2)cc1", "activity change, negative = cytotoxic": 11.3}, {"compound": "Cc1ccc(CCC(=O)Nc2ncc(Cc3cc(Cl)ccc3Cl)s2)o1", "Potency": "1.16 µM (active)"}, {"compound": "CC1=CC(C)(C)NC(=S)N1NC(=O)c1ccccc1Cl", "activity change, negative = cytotoxic": 5.1}, {"compound": "CC(Nc1ccc(-c2nc(-c3ccco3)no2)cc1[N+](=O)[O-])c1ccccc1", "note": "(configuration not stated)", "activity change, negative = cytotoxic": -23.5}, {"compound": "Cc1cccc(NC(=O)c2nc(S(=O)(=O)Cc3ccccc3)ncc2Cl)c1", "Potency": "5.8 µM (active)"}, {"compound": "Cc1ccc(CNS(=O)(=O)c2ccc(C(=O)N(C)C)s2)cc1", "activity change, negative = cytotoxic": -1.95}, {"compound": "CCC1CCCCN1C(=O)Cn1c(=O)n(CCCCCC(=O)NCc2ccccc2)c(=O)c2sccc21", "note": "(configuration not stated)", "activity change, negative = cytotoxic": 14.4}, {"compound": "COc1ccc(C(O)c2nc(-c3ccc4c(c3)OCO4)cs2)cc1", "note": "(configuration not stated)", "activity change, negative = cytotoxic": 0}, {"compound": "CNC(=O)c1ccsc1NC(=O)c1ccc(S(=O)(=O)N2CCc3ccccc32)cc1", "activity change, negative = cytotoxic": -22.8}, {"compound": "Cc1ccc(C)c(N2CCN(C(=O)Cc3c(C(=O)O)c(C)cn3C)CC2)c1", "activity change, negative = cytotoxic": 6}, {"compound": "CCCCn1c(=N)c(S(=O)(=O)c2ccccc2)cc2c(=O)n3cccc(C)c3nc21", "activity change, negative = cytotoxic": 0.0272}, {"compound": "COC(=O)c1ccc(S(=O)(=O)N2CCc3ccccc3C2)cc1", "activity change, negative = cytotoxic": 2.98}, {"compound": "CCn1c2c(c(=O)n3ncc(C(=O)N4CCN(c5ccccc5)CC4)c13)CN(Cc1ccc(OC)cc1)CC2", "activity change, negative = cytotoxic": -2.44}, {"compound": "Clc1ccc(CSc2nncn3c2cc2occc23)cc1", "activity change, negative = cytotoxic": 1.43}, {"compound": "COc1cccc(CNC(=O)C2CCC(CNS(=O)(=O)c3cccs3)CC2)c1", "note": "(configuration not stated)", "activity change, negative = cytotoxic": -2.65}, {"compound": "Cc1ccc(Cn2c(C)c3cnn(CC(=O)NCc4ccccn4)c(=O)c3c2C)cc1", "activity change, negative = cytotoxic": -23.7}, {"compound": "O=C(NCc1ccc2c(c1)CCN2C(=O)c1ccccc1)c1ccccc1", "activity change, negative = cytotoxic": 4.06}, {"compound": "COc1ccc(C(F)(F)F)cc1NC(=O)c1sc2nc(-c3cccs3)ccc2c1N", "activity change, negative = cytotoxic": -8.83}, {"compound": "CSc1oc(-c2cccs2)nc1S(=O)(=O)c1ccc(Br)cc1", "activity change, negative = cytotoxic": 0.965}, {"compound": "Cc1ccc(-c2nc3ccccn3c2Nc2c(C)cccc2C)o1", "activity change, negative = cytotoxic": -3.73}, {"compound": "Fc1ccc2[nH]c3c(N4CCN(Cc5ccc6c(c5)OCO6)CC4)ncnc3c2c1", "Potency": "18.4 µM (active)"}, {"compound": "Oc1ccc2ccccc2c1N=Nc1nccs1", "Potency": "14.6 µM (active)"}, {"compound": "Cc1ccc(NC(=O)Cn2nnc(C(=O)NCc3ccco3)c2N)c(C)c1", "activity change, negative = cytotoxic": -2.38}, {"compound": "COC(=O)C1=C(Nc2ccc(C)cc2)C=C(C)C(C(=O)OC)C1c1ccc(F)cc1", "note": "(configuration not stated)", "Potency": "11.2 µM (active)"}, {"compound": "Cc1ccc(S(=O)(=O)N(C)C2(C)CCS(=O)(=O)C2)cc1", "note": "(configuration not stated)", "activity change, negative = cytotoxic": 4.15}, {"compound": "Cc1cccc(N2CCN(C(=O)c3ccc(Nc4nc5ccccc5n5nnnc45)cc3)CC2)c1C", "activity change, negative = cytotoxic": 10.5}, {"compound": "CCOC(=O)N1CCN(S(=O)(=O)c2ccc(C(=O)Nc3ccc(F)cc3F)cc2)CC1", "Potency": "4.61 µM (active)"}, {"compound": "CCC(=C/c1sc2ccc3ccccc3c2[n+]1C)/C=C1\\Sc2ccc3ccccc3c2N1C", "Potency": "9.2 µM (active)"}, {"compound": "CCN(CC)S(=O)(=O)c1ccc(N2CCOCC2)c(NC(=O)c2ccc(=O)n(C)n2)c1", "activity change, negative = cytotoxic": 1.26}, {"compound": "CCc1ccc(N(CC)C(=O)CCn2cnc3onc(-c4ccc(F)cc4)c3c2=O)cc1", "activity change, negative = cytotoxic": 1.49}, {"compound": "CCOC(=O)C1=C(CCc2ccccc2)NC(=O)NC1c1ccc2ccccc2c1", "note": "(configuration not stated)", "Potency": "23.1 µM (active)"}, {"compound": "CCN(CCCNC(=O)c1c(C)oc2ncn(CC(C)C)c(=O)c12)Cc1ccccc1", "activity change, negative = cytotoxic": 1.99}, {"compound": "CC(=O)N1CCc2cc(S(=O)(=O)NC(Cc3ccccc3)C(=O)NCc3ccc(C)cc3)ccc21", "note": "(configuration not stated)", "activity change, negative = cytotoxic": 0.414}, {"compound": "COc1cc(C(=O)Nc2ccc(OCc3cc(=O)n4cc(C)sc4n3)cc2)cc(OC)c1OC", "activity change, negative = cytotoxic": -3.16}, {"compound": "O=C(Nc1ccc2c(c1)OCO2)c1cc(-c2cccc(Cl)c2)on1", "activity change, negative = cytotoxic": 17.7}, {"compound": "CCC(C(=O)Nc1cc(OC)ccc1OC)n1c(=O)c(C(F)(F)F)nc2ccccc21", "note": "(configuration not stated)", "activity change, negative = cytotoxic": 7.88}, {"compound": "CC(=O)Nc1cccc(C(=O)OCC(=O)c2ccc3c(c2)OCO3)c1", "activity change, negative = cytotoxic": 42.1}, {"compound": "COc1ccc(Cl)cc1NC(=O)C1CC(=O)N(c2ccc(F)cc2)C1", "note": "(configuration not stated)", "activity change, negative = cytotoxic": 0.372}, {"compound": "C[n+]1ccc(/C=C/c2c[nH]c3ccccc23)cc1", "Potency": "1.16 µM (active)"}, {"compound": "Cc1ccc(-c2nn(CCC(=O)Nc3ccc(Cl)c(Cl)c3)c(=O)c3ccccc23)cc1", "activity change, negative = cytotoxic": 2.54}, {"compound": "COC(=O)c1sc2ncccc2c1-n1c(C)ccc1C", "activity change, negative = cytotoxic": 20.6}, {"compound": "COc1ccc(CCNC(=O)Nc2ccc3c(c2)c(=O)n(C)n3C)cc1OC", "Potency": "inactive"}, {"compound": "COc1ccc(C2=Nn3c(nnc3-c3ccccc3OC)SC2)cc1OC1CCCC1", "Potency": "2.31 µM (active)"}, {"compound": "N#Cc1ccc[n+](CC(=O)c2ccc(F)cc2)c1", "activity change, negative = cytotoxic": 11}, {"compound": "O=S(=O)(c1ccc(Br)cc1)c1nnn2c1nc(N1CCOCC1)c1sccc12", "activity change, negative = cytotoxic": -10.3}, {"compound": "CCOc1ccc(N(CC)C(=O)c2cc3c(=O)oc4ccccc4c3s2)cc1", "activity change, negative = cytotoxic": 18.5}, {"compound": "Cc1ccc(C)c(N2CCN(C(=O)CN3C(=O)COc4ccc(S(=O)(=O)N5CCCCCC5)cc43)CC2)c1", "activity change, negative = cytotoxic": -28}, {"compound": "CC(C)(C)n1nc(Cc2cccc3ccccc23)c(C#N)c1N", "activity change, negative = cytotoxic": -23.1}, {"compound": "COc1ccccc1-c1cc(NC(C)=O)c2ncc(-c3ccc(F)cc3)n2c1", "activity change, negative = cytotoxic": 0}, {"compound": "O=C1CCCc2c1[nH]c1ccc(Br)cc21", "Potency": "0.651 µM (active)"}, {"compound": "Cc1cc(Cl)ccc1OCC(=O)N(Cc1ccc(N(C)C)cc1)C1CCS(=O)(=O)C1", "note": "(configuration not stated)", "activity change, negative = cytotoxic": -1.52}, {"compound": "C(=Nc1ccc(/C=C/c2ccnc3ccccc23)cc1)c1cc2c3c(c1)CCCN3CCC2", "activity change, negative = cytotoxic": 0}, {"compound": "CSc1nc(-c2ccccc2)nc(C(Cl)Cl)n1", "Potency": "2.91 µM (active)"}, {"compound": "O=C(c1cnn2c1NC(=C1CC1)C=C2C(F)F)N1CCc2ccccc2C1", "activity change, negative = cytotoxic": 0}, {"compound": "CCCc1ccc(OCc2ccc(C(=O)N/N=C/c3cccc([N+](=O)[O-])c3)o2)c(OC)c1", "Potency": "18.4 µM (active)"}, {"compound": "O=C(NNC(=O)c1ccc(Cl)nc1)c1ccc(Br)cc1", "activity change, negative = cytotoxic": 2.64}, {"compound": "CCC1CN(S(=O)(=O)c2cc(-c3cc(C)no3)ccc2C)c2cc(C)ccc2O1", "note": "(configuration not stated)", "activity change, negative = cytotoxic": -0.508}, {"compound": "Cn1c(NCc2cccnc2)nc2cc(-c3ccc(F)cc3)sc2c1=O", "activity change, negative = cytotoxic": -0.0429}, {"compound": "C=CCn1c(SCC(=O)NC(=O)Cc2ccccc2)nc2ccccc2c1=O", "activity change, negative = cytotoxic": 3.54}]}]}
